PubChem BioAssay AID687020 (Broad Institute, 2013)
Out of some 1,400 compounds screened, about 100 (7.1%) were called active. These entries were drawn from the full list. Potency and affinity values are given separately. A number with no mark means an inactive call. The rule behind the calls is not given here.

Test: viability loss in Vero cells – cell-based, plate reader, cherry-pick samples, cytotoxicity control, dose response (AID 687020);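 note: compounds incubated with cells for three days before luminescence read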
Conditions: series mostly up to 19.5 µM; activity change, negative = toxicity: at the top concentration

Structure (SMILES) | activity change, negative = toxicity
O=C(Nc1ccc2c(c1)CCC2)c1ccccc1 | -24.3%
CN1CCC(=O)N([C@H](COc2ccccc2)Cc2ccccc2)CC1 | -32.2%
Cc1cccc(C(=O)OCC(=O)NCc2ccc(Cl)cc2)c1 | 3.4%
CSc1ccccc1OCc1cc(C(=O)N2CCc3[nH]cnc3C2c2ccccn2)no1 (centres undefined) | -6.11%
CN1C(c2ccccc2)CCOS1(=O)=O (centres undefined) | -1.7%
C=CCOc1ccc(CNCc2cccnc2)cc1OCC | -10%
Cc1nc2c(OCCC3CCCCC3)cccn2c1N(C)C(=O)CCC1CCCC1 | -28%
Cc1csc(-c2nc3ccccc3n2C(C(=O)NC(C)(C)C)c2ccccc2)c1 (centres undefined) | -16%
Cc1ccc(-c2nc3ccccc3n2C(C(=O)NC(C)(C)C)C2CC2)cc1 (centres undefined) | -7.18%
CCOc1ccc(OCC(=O)N(C)c2c(N)n(Cc3ccccc3)c(=O)[nH]c2=O)cc1 | -14.1%
CC#CCN1C(=O)N[C@@H](c2ccccc2)C(C(=O)OC)=C1C | -21.8%
C[C@@H]1CN([C@H](C)CO)C(=O)c2cc(NC(=O)c3ccncc3)ccc2O[C@@H](C)CCCCO[C@H]1CN(C)C | -1.49%
COc1ccc2c(=O)cc(-c3ccncc3)oc2c1OC | -13.6%
CCOC(=O)C1=C(C)NC(=O)C(C#N)C1c1ccncc1 (centres undefined) | -5.8%
Cc1cc(OCC(=O)NC2CC(C)(C)NC(C)(C)C2)c(C)cc1Br | 12.8%
CCc1cc(=O)oc2cc(OCC(=O)NC3CC(C)(C)NC(C)(C)C3)ccc12 | -15.9%
CCOC(=O)C1(Cc2ccccc2C)CCCN(C(=O)c2cc(C3CC3)[nH]n2)C1 (centres undefined) | -27.9%
N#CC(Cc1ccccc1OC(F)F)c1nc2ccccc2[nH]1 (centres undefined) | -9.96%
CC(=O)NC[C@H]1[C@H](c2ccc(-c3ccccc3F)cc2)[C@@H](CO)N1C(=O)C1CC1 | -10.5%
O=C(COC(=O)c1ccc2c(c1)OCO2)NC1CCCCC1 | -7.5%

Structure (SMILES) | activity change, negative = toxicity
COCCNC(=O)C1(C)CCCN(C(=O)c2ccc(C(F)(F)F)cc2)C1 (centres undefined) | -9.24%
CO[C@@H]1CN(C)C(=O)c2cc(NC(=O)c3ccccc3)ccc2OC[C@H](C)N(C(=O)C2CC2)C[C@@H]1C | -1.15%
O=C(O)C1CCCCC1C(=O)N1CCN(S(=O)(=O)c2ccc(F)cc2)CC1 (centres undefined) | -12.7%
COc1cc(C(=S)N2CCCCC2)ccc1OCC(=O)Nc1ccc(F)cc1 | -33.6%
O=C(NCCCC1CCCC1)C1CCC(=O)N(Cc2cccc(C(F)(F)F)c2)C1 (centres undefined) | 8.67%
COc1ccc(NC(=O)Nc2ccc3c(c2)C(=O)N([C@@H](C)CO)C[C@H](C)[C@H](CN(C)Cc2ccc(C(=O)O)cc2)OCCCC[C@H](C)O3)cc1 | -1.97%
O=C1NC[C@H](Cc2ccccc2)N(CC2CCN(CCCCc3ccccc3)CC2)C1=O | -14.5%
O=C1[C@@H](Oc2ccccc2)[C@@H](c2ccncc2)N1c1ccccc1 | 7.85%
COc1cccc(OCc2cc(C(=O)N(C)CCC3CCCCO3)no2)c1 (centres undefined) | -26.9%
COc1cc(C(=S)N2CCCC2)ccc1OCc1ccc(C)cc1 | -12.9%
O=S(=O)(NCCC1=CCCCC1)c1ccc(Br)cc1 | 3.27%
F[B-](F)(F)c1cnc2ccccc2c1 | 12.8%
Cn1cccc1C(=O)OCC(=O)NC(=O)c1ccc(Cl)cc1 | -5.5%
C[C@H](CO)N1C[C@H](C)[C@@H](CN(C)C(=O)Nc2ccc(C(F)(F)F)cc2)OCCCC[C@H](C)Oc2ccc(NS(=O)(=O)c3cccs3)cc2C1=O | -1.02%
Cc1noc(C)c1NC(=O)Nc1ccc2c(c1)C(=O)N([C@@H](C)CO)C[C@@H](C)[C@@H](CN(C)Cc1ccccc1)OCCCC[C@@H](C)O2 | -5.3%
CNC[C@@H]1OCCCC[C@H](C)Oc2ccc(NS(=O)(=O)c3c(C)noc3C)cc2C(=O)N([C@@H](C)CO)C[C@H]1C | -5.49%
O=S(=O)(Nc1nc(SCc2ccc(Cl)cc2)n[nH]1)c1ccc(F)cc1 | 2.93%
Cc1ccc(C(=O)OCC(=O)Nc2ccccc2C(F)(F)F)cc1S(=O)(=O)N1CCCCC1 | -27.8%
O=C(NCCc1ccccc1)c1ccccc1NC(=O)C1CCCCC1C(=O)O (centres undefined) | -3.43%
OC[C@@H]1[C@@H](c2ccccc2)C2(CN(Cc3nccs3)C2)N1Cc1cccnc1 | 10.8%

Structure (SMILES) | activity change, negative = toxicity
C[C@@H]1CN([C@@H](C)CO)C(=O)c2cc(C#Cc3cccc(F)c3)cnc2O[C@@H]1CN(C)C(=O)C1CCC1 | -12.1%
CC(=O)NC(c1cccc(F)c1)c1nc(-c2ccc(N(C)C)cc2)cs1 (centres undefined) | -10.4%
CC(C)CCCN1CCN=C1Nc1ccccc1 | -13%
CC1CCC(CN2C(Nc3ccccc3)=NC[C@@H]2C)CC1 (some centres undefined) | -28%
Cc1ccc(/C=N/NC(=O)c2ccc(-n3cnnn3)cc2)cc1 | 6.5%
CS(=O)(=O)N1[C@@H]2CNC[C@H]1C2c1ccc(-c2ccccc2)cc1 (some centres undefined) | 5.49%
COc1ccc2c(c1)OC[C@H]1[C@H]2N2C(=O)c3cc(OC)ccc3NC(=O)[C@@]2(C)[C@H]1c1ccccc1 | -11.2%
CCOC(=O)C1CCN(C(=O)C2CC(=O)N(c3ccc4c(c3)OCCO4)C2)CC1 (centres undefined) | -12.9%
c1ccc(COCCCn2cc(-c3ccccc3)nn2)cc1 | -27.7%
C[C@@H]1CN([C@H](C)CO)C(=O)c2cc(C#Cc3ccc(F)cc3)cnc2O[C@@H]1CN(C)C | 0.983%
CCCNC(=O)NC[C@@H]1[C@@H](c2ccc(C3=CCCC3)cc2)[C@@H](CO)N1C(=O)CC | -1.97% [at 21 µM]
COc1ccccc1S(=O)(=O)N(C)C[C@H]1Oc2cc(C#CCC(C)C)ccc2S(=O)(=O)N([C@@H](C)CO)C[C@@H]1C | -4.17%
N#C[C@H]1[C@H](c2ccc(C#CC3CCCCC3)cc2)[C@@H](CO)N1C(=O)Cc1ccccn1 | -3.62%
CCc1c(C2(O)CCCCC2)[nH]c2c(C(=O)OC)cc(Cl)cc12 | -0.036%
COc1ccc(NC(=O)CN(C)CCOc2ccc(Cl)cc2)cc1OC | -28.6%
Cc1ccc(S(=O)(=O)N2CCCCC2)cc1NC(=O)CCOc1ccccc1 | -31%
CCN(CC)S(=O)(=O)c1ccc(N2CCOCC2)c(NC(=O)c2ccccc2)c1 | 3.04%
O=C(COc1ccc2c(-c3ccccc3)cc(=O)oc2c1)NC1CCS(=O)(=O)C1 (centres undefined) | -5.66%
C[C@H](CO)N1C[C@H](C)[C@H](CN(C)C(=O)Nc2ccc(-c3ccccc3)cc2)OCc2ccccc2-c2c(n(C)c3ccccc23)C1=O | -26.3%
